# Bioassay records (PubChem)
# TbREL1 inh: TbREL1 inhibition, primary screen; inhibition, % at 9.66 µM; AID 1117264; TbREL1 RNA ligation, FRET fluorescence; P86926; 89,000 tested, 0.49% active;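 active = inhibition above the mean inhibition across all screened compounds plus 3 SD, cut at about 11% in these data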;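 note: 0% = plate median of test wells and 100% = NSC42067 control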
# Target sequence (P86926 whole entry, looked up): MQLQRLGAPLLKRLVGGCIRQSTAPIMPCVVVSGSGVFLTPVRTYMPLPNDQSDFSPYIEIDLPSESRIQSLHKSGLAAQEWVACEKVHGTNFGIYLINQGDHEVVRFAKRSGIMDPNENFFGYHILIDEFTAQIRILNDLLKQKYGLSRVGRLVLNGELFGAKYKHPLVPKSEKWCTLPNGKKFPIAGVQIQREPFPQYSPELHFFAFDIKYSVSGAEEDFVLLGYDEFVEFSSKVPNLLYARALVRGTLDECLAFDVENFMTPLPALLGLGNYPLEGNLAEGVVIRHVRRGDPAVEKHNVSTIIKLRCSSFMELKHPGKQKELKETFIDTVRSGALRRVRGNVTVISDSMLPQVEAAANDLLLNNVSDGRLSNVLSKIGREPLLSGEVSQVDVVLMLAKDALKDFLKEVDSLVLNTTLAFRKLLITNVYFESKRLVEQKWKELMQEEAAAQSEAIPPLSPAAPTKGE
# * marks the source's active call; other numbers are inactive results. Only a selection was taken, and hits are over-represented in it overall.
SMILES,TbREL1 inh
C[C@H]1[C@@H](NC(=O)/C=C/c2ccccc2)CC[C@@]23CCCN2C(=O)CCC[C@@H]13,-2
CSCCCNC(=O)C1CCN(S(=O)(=O)c2ccc3[nH]c(=O)oc3c2)CC1,-1
CCCC1CCC2(CC1)CCC2OC(=O)Nc1ccc(C)cc1 (stereo not drawn),-1
Cc1nc2ccc(S(=O)(=O)NCC(=O)N(C)Cc3ccccc3Cl)cc2s1,1
N#Cc1c(Cl)c(Cl)c2nnc(-c3ccc(Br)cc3)n2c1Cl,16*
O=C(O)c1ccc(S(=O)(=O)c2ccc3c(c2)C(=O)N(CC2CCCO2)C3=O)cc1 (stereo not drawn),1
CN(C)S(=O)(=O)c1cccc(C(=O)N/N=C\c2ccccc2)c1,7
Cc1c(NC(=O)CN2CC(C)OC(C)C2)c(=O)n(-c2ccccc2)n1C (stereo not drawn),13*
O=C(c1cccnc1)N1CCN(C(=O)c2ccco2)CC1,2
Cc1cc(=O)n(-c2ccc(C(=O)O)cc2)[nH]1,0
COCCCNCCOc1ccc(C)cc1[N+](=O)[O-],4
CCCOc1ccc(F)cc1-c1cc(C(=O)Nc2ccc(OC)c(OC)c2)[nH]n1,16*
O=Cc1cn(-c2ccccc2)nc1-c1cc2ccccc2oc1=O,6
CC[C@@H]1/C(=C/c2ccccc2)N2C(=O)C[C@@H](c3ccccc3)N=C2N1Cc1ccc(OC)cc1OC,-3
O=C1c2ccccc2-c2nccnc21,-1
COC(=O)C1=C(C)N(Cc2ccccc2C(F)(F)F)C(=NCc2ccc3c(c2)OCO3)NC1c1ccc(Cl)cc1 (stereo not drawn),11
COc1ccc(NC(=O)c2cc3c(C)nn(-c4ccccc4)c3s2)cc1,4
Cc1cccc(C)c1N1C(=O)CC(N2CCN(S(=O)(=O)c3ccccc3F)CC2)C1=O (stereo not drawn),3
COc1ccc(C2Nc3ccccc3C(=O)N2Cc2cccnc2)cc1COc1c(C)cccc1C (stereo not drawn),10
CCCCNc1c(-c2ccc(SC3CCCCC3)c(OC)c2)nc2ccc(Cl)cn12,25*
O=[N+]([O-])c1ncccc1OCCOc1ccc(Cl)cc1Cl,2
COc1ccc(C=Nn2c(-c3ccc(F)cc3)n[nH]c2=S)cc1OCc1ccccc1,-2
O=c1c2c([N+](=O)[O-])cc([N+](=O)[O-])cc2sn1Cc1ccccc1,-2
COc1ccc(OCCN2CCN(S(=O)(=O)c3ccccc3C#N)CC2)cc1,7
COc1ccc(NC(=O)CC2C(=O)N(c3ccc(OC)cc3)C(=O)N2C(C)C)cc1 (stereo not drawn),2
SMILES,TbREL1 inh
O=C(CSc1nnc(Cn2c(=O)sc3ccccc32)n1-c1ccccc1)N1CCCCCC1,12*
CCCC[C@H]1C2CC(OC(=O)Nc3ccc(Br)cc3)C(C2)[C@H]2CCCCN21 (stereo partly drawn),5
Cc1ccc(-c2cc(C(=O)N=Nc3c(O)[nH]c4ccccc34)[nH]n2)cc1C,7
Cn1c(Cn2c(=O)sc3ccccc32)nnc1SCC(=O)N1CCCCCC1,-2
C/C(=N\NC(=O)CNc1cccc(C)c1)c1ccc(Br)s1,-1
C#CCOCCOCCOCCNc1nc(N2CCN(C(=O)CCCCCCCCCCNC(=O)[C@H](CCCCN)n3cc(CCO)nn3)CC2)nc(N2CCN(C(=O)CCCCCCCCCCNC(=O)[C@H](CCCCN)n3cc(CCCC(=O)O)nn3)CC2)n1,12*
CN(C(=O)C1CCN(c2cncnc2)CC1)C1CCCCC1,-3
COc1ccc2ccccc2c1C=NNC(=O)c1cc(-c2ccc(C)cc2)n[nH]1,5
COc1cccc2c(NCc3ccccc3)nc(-n3c(N)nc4ccccc43)nc12,2
CC(C)c1ccc(C(=O)Nc2cc(Cl)ccc2C(=O)O)cc1,6
Oc1ccc(Oc2ccccc2F)c2cccnc12,-2
CC(=O)c1ccc(N2CCN(S(=O)(=O)c3ccc4c(c3)C(Cl)(Cl)C(=O)N4)CC2)cc1,11*
COC(=O)c1cccc(-c2ccc(/C=N/N3C(=O)C4C5C=CC(C6CC56)C4C3=O)o2)c1 (stereo not drawn),-2
CC(C)(C)c1csc(NC(=O)Cn2c(=O)oc3ccccc32)n1,6
FC(F)(F)c1ccccc1NC(=S)OCCN1CCCC12CCC(c1ccccc1)CC2 (stereo not drawn),5
CCN1C(=NCCOC)N[C@@H](c2cccc(C(F)(F)F)c2)C(C(=O)OC)=C1C,6
O=c1[nH]c2ccc(NC(=S)Nc3ccc(F)cc3)cc2[nH]1,2
CCOC(=O)C(C)n1cnc2c(oc3ccccc32)c1=O (stereo not drawn),17*
COC(=O)C1=C(C)N(C)C(=NCc2ccccc2)NC1c1ccccc1C(F)(F)F (stereo not drawn),9
C[C@H]1[C@@H](OC(=O)NC2CCC2)CC[C@@]23CCCN2C(=O)CCC[C@@H]13,-2
COc1ccc(N2CCN(CCCNC(=O)CCc3ccc(F)cc3)CC2)cc1,-8
